Data published in PubChem BioAssay AID1813 (Broad Institute, 2009).
Among all 300,000 compounds or so, about 2,500 (0.83%) were called active. The entries come from a sample that favours actives as a whole. Unmarked numbers belong to inactive results. Cut-off read from the data, not from the text of the source: active = inhibition above about 60%; inconclusive = no clear call, values can overlap the other calls; inactive = below that.

Assay: MLPCN primary screen, SNCA 5' untranslated region (AID 1813);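 note: H4 neuroglioblastoma cells stably carrying SNCA 5'UTR luciferase fusion; 0% = DMSO wells and 100% = positive control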
Details: alpha-synuclein 5'UTR reporter, inhibitor activity; active compounds read high; tested at 7.5 µM

Going from `O=C(CNCc1ccc(F)cc1)Nc1ccccc1-c1ccccc1` to `c1ccc(NCc2cccc3ccccc23)nc1`, the inhibition rises from 16.3% to 19.1%.

Compared with `COCc1cc(=O)[nH]c(SC)n1`, `COc1ccccc1/C=N/Nc1nc(C)c(C(C)=O)s1` is lower in inhibition: -10.1% for the first, -154% for the second.

Compared with `N#C/C(=C\c1cccnc1)C(=O)Nc1ccc(SC(F)F)cc1`, `CCNS(=O)(=O)c1ccc(NC(=O)c2cncc(Br)c2)cc1` is higher in inhibition: 1.4% for the first, 8.56% for the second.

Compared with `O=[N+]([O-])c1ccc2[nH]c3c(c2c1)CCCC3O` (stereo unspecified), `O=[n+]1c2c(n([O-])c3cc(Br)ccc31)CCC2` is lower in inhibition: 10.7% for the first, 10.3% for the second.

First: COC(=O)CN1C(=O)N/C(=C/c2ccc(OC)c(C)c2OC)C1=O
Second: COc1ccc(NC(=O)c2cccc3c2C(=O)N(CC2CCCO2)C3)cc1OC (stereo unspecified)
The inhibition of the first is lower: -8.7% for the first, 32.1% for the second.

First: O=C(COC(=O)Cn1[nH]c(=O)c2ccccc2c1=O)Nc1c(Cl)cccc1C(F)(F)F
Second: Cc1cc(OC(=O)c2ccccc2Cl)ccc1N1C(=O)CCC1=O
The inhibition of the first is higher: 4.65% for the first, -3.87% for the second.

Going from `CN1C(=O)/C(=C/c2ccc(C(=O)NC3CCCC3)cc2)Oc2ccccc21` to `O=C(NCCN1CCOCC1)c1ccc(/C=C2\Sc3ccccc3N(Cc3ccc(F)cc3)C2=O)cc1`, the inhibition rises from -48% to 14%.

Compared with `FC(F)(F)c1cnc(Oc2ccccc2-c2nnc(-c3ccc(Cl)cc3)o2)c(Cl)c1`, `CSc1nnc2ccc(-c3ccc(C)cc3)nn12` is higher in inhibition: -1.16% for the first, 16.4% for the second.

Going from `Oc1cccc(/C=N/Nc2ccc(Cl)nn2)c1O` to `Oc1ccc(N=Nc2nccs2)c(O)c1`, the inhibition rises from -6.82% to 24.3%.

Compared with `Cc1n[nH]c(=O)c2c(NC(=O)CSc3ccccc3F)oc(C)c12`, `CCn1c(=O)c(C(=O)NCc2ccc3c(c2)OCO3)c(O)c2ccccc21` is higher in inhibition: -9.19% for the first, 11.8% for the second.

Going from `CCCCOc1ccc(C(=O)NN2CCN(C)CC2)cc1` to `CCOc1ccc(CC(=O)NCCS(=O)(=O)N2CCN(c3ccccc3)CC2)cc1`, the inhibition rises from 1.5% to 13.9%.

First: CCCOc1ccc(C(=O)CCC(=O)OC(C)C(=O)Nc2ccc(NC(C)=O)cc2)cc1 (stereo unspecified)
Second: Cc1ccc(NC(=O)COc2ccc(/C=C3/NC(=O)NC3=O)cc2)cc1
The inhibition of the first is lower: -18.6% for the first, 1.96% for the second.

Going from `Cc1ccc(S(=O)(=O)N2CCCCC2)cc1C(=O)N(C)CC(=O)Nc1cccc(F)c1` to `COc1ccc(C(=O)C2CCCN(S(=O)(=O)c3cccc(C)c3)C2)c(C)c1` (stereo unspecified), the inhibition falls from 11% to -3.32%.

Compared with `CCOC(=O)c1c(NC(=O)c2ccc(S(=O)(=O)N(C)CC3CCCO3)cc2)sc2c1CC(C)(C)NC2(C)C` (stereo unspecified), `COc1ccc(S(=O)(=O)N(C)CC(=O)NCCCN2CCOCC2)cc1Cl` is higher in inhibition: 0.581% for the first, 6.18% for the second.

Going from `COC(=O)c1sccc1NC(=O)COc1ccc(Cl)cc1` to `Cc1ccc(C)c(NC(=O)COC(=O)Cn2c(C)csc2=O)c1`, the inhibition rises from -35.3% to 3.94%.

Going from `Cc1ccc(-c2cn3cc([N+](=O)[O-])ccc3n2)cc1` to `Cc1ccc2nc(-c3ccncc3)cc(C(=O)Nc3ccncc3)c2c1`, the inhibition falls from 22.1% to 5.38%.

First: COC(=O)C1(C)NC(c2ccccc2OC)C2C(=O)N(c3ccccc3)C(=O)C21 (stereo unspecified)
Second: CC(C)CC[n+]1ccn(C2=C([O-])c3ccccc3C(=O)/C2=N\S(=O)(=O)c2ccccc2)c1
The inhibition of the first is higher: 0.536% for the first, -27.8% for the second.

First: COc1ccc2c(c1)CCNC2Cc1ccc(OC)c(O)c1 (stereo unspecified)
Second: CCc1ccc(OCC2c3cc(OC)c(OC)cc3CCN2C(C)=O)cc1 (stereo unspecified)
The inhibition of the first is higher: 11.8% for the first, 0.678% for the second.

First: Cc1ccccc1/[N+]([O-])=C/c1ccncc1
Second: COc1cccc2c(N/N=C/c3ccco3)cc(C)nc12
The inhibition of the first is higher: 5.11% for the first, -38.3% for the second.

Compared with `Cn1cc(CNC(=O)c2ccc(OC3CCN(Cc4ccccn4)CC3)cc2)cn1`, `O=C(c1ccc(OC2CCN(Cc3ccccn3)CC2)cc1)N1CCCCCC1` is lower in inhibition: 14.6% for the first, 3.78% for the second.

Compared with `Cc1ccc(Nc2nc(Cl)c(C=O)s2)cc1`, `Cc1ccc2nc(-c3ccncc3)cc(C(=O)Nc3ccc4c(c3)OCCO4)c2c1` is higher in inhibition: -26.4% for the first, 47.2% for the second.

Going from `Cc1csc2nc(O)c(C(=O)NCCN3CCOCC3)c(=O)n12` to `Cc1nc2ccccn2c1C(=O)NN=C1CCN(C)CC1`, the inhibition rises from 0.0631% to 18%.

Going from `Cc1ccc2sc(N(CCN(C)C)C(=O)/C=C/c3cccs3)nc2c1C` to `CCCC[C@@H]1CN=C(N)N1CCc1cccc(F)c1`, the inhibition rises from -3.93% to -1.65%.

Going from `CCOc1ccc(C(C(=O)NC2CCCC2)N(C(=O)c2snc(C(N)=O)c2N)C2CCCC2)cc1` (stereo unspecified) to `OCCC1CN(Cc2ccc3nsnc3c2)CCN1C1CCCCC1` (stereo unspecified), the inhibition falls from 1.96% to -4.85%.

For `O=C1CCCc2c1[nH]c1ccc(Br)cc21`, the inhibition was 89% (active).
In the case of `CN1CCN(CCCNC(=O)c2ccc(/C=C3\Oc4ccccc4N(Cc4ccc(Cl)cc4)C3=O)cc2)CC1`, the inhibition is reported as 96.5% (active).
For `COc1cccc(/C=N/Nc2ncc(C(F)(F)F)cc2Cl)c1O`, the inhibition was 76.7% (active).
With `Oc1ccc2ccccc2c1N=Nc1nccs1` the inhibition was 87.4% (active).
In the case of `CCCOc1ccc(C(=O)C(CCC(CNCC)C(=O)c2ccc(OCCC)cc2)CNCC)cc1` (stereo unspecified), the inhibition is reported as 107% (active).
In the case of `COC(=O)c1c(NC(=O)COc2ccc(Cl)cc2Cl)sc2c1CC(C)(C)NC2(C)C`, the inhibition is reported as 102% (active).
For `CN1CCN(C2Cc3ccc(Cl)cc3Sc3ccc(F)cc32)CC1` (stereo unspecified), the inhibition was 104% (active).
For `Cc1ccc2nc(-c3ccc(Br)cc3)cn2c1`, the inhibition was 63.2% (active).
With `CC[C@H]1CN2CCc3cc(OC)c(OC)cc3[C@@H]2C[C@@H]1C[C@H]1NCCc2cc(OC)c(OC)cc21` the inhibition was 109% (active).
With `O=C(NCCOc1cccnc1)c1ccc(OC2CCN(Cc3ccccn3)CC2)cc1` the inhibition was 95.3% (active).
With `Cc1ccc2nc(-c3ccncc3)cc(C(=O)Nc3ccc(OC(F)F)cc3)c2c1` the inhibition was 67.6% (active).
In the case of `COc1cccc(/C=N/Nc2cc(C)nc(-c3ccccc3O)n2)c1O`, the inhibition is reported as 82.8% (active).
In the case of `CCCCCCCCn1c2c(c(=N)c3c1CCC3)CCCC2`, the inhibition is reported as 101% (active).
